From PubChem BioAssay come the findings set out here.

The structures appear in SMILES notation. The source made the active and inactive calls.

One experiment has as its target Albumin (Bos taurus) (UniProt P02769). Nature of the experiment: bovine serum albumin binders on microarray, profiling panel, artefact control for SMM control protein annotation, biochemical, small-molecule microarray, Alexa647 label, 635/667 nm fluorescence (AID 1118).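 Also: score merges 667 nm emission intensity and signal-to-noise per printed compound spot.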 Particulars: BSA-A647 binding, fluorescence 635 nm, higher = more signal.
Experiment [1] can be described thus: small-molecule microarray binders of probe aXIP, primary screen, biochemical, NeuroSMM set, 635/667 nm fluorescence (AID 1119).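 Also: probe is the protein aXip251-270 applied at 1 µg/mL to compound-printed slides; binding of probe to printed compounds measured as 667 nm fluorescence plus signal to noise.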 To be noted: higher = more signal, called active from +8 up or from −8 down.
Experiment [2] in a line: small-molecule binders of probe aNOTCH3, primary screen, biochemical, small-molecule microarray, 635/667 nm fluorescence (AID 1120).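 Also: probe is a biotin-tagged antibody raised against NOTCH3 rather than NOTCH3 protein; score merges spot fluorescence near 667 nm with spot signal to noise.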 To be noted: higher = more signal.
A short description of experiment [3]: small-molecule binders of probe aNOTCH2, primary screen, biochemical, small-molecule microarray, 635/667 nm fluorescence (AID 1121).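 Also: score merges feature fluorescence read at 667 nm with its signal to noise.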 To be noted: higher = more signal.
Experiment [4] concerns the target Carbonic anhydrase 2 (Homo sapiens) (UniProt P00918). Nature of the experiment: CAII small-molecule binders, profiling panel, biochemical, small-molecule microarray, Alexa647-labelled CAII (AID 1122). Particulars: CAII-A647 binding fluorescence, higher = more signal.
A short description of experiment [5]: COS7 lysate on small-molecule microarray, probe aHis, 635 nm (AID 1123).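 Also: z-score combines 667nm fluorescence intensity with signal-to-noise per printed compound spot.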 Particulars: COS7 cell lysate, fluorescence, higher = more signal.
A short description of experiment [6]: compound binding in COS7 lysate, probe aLAP1, primary screen, cell lysate, small-molecule microarray (AID 1124).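 Also: lysate comes from COS7 cells expressing LAP1 and is applied at 0.3 µg/mL; score merges spot fluorescence near 667 nm with signal-to-noise over triplicate slides.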 To be noted: probe aLAP1, fluorescence, higher = more signal.
The subject of a further experiment is Sam68 (KHDRBS1). As to the kind of experiment: Sam68 small-molecule binders, primary screen, biochemical, small-molecule microarray, 635 nm fluorescence (AID 1125).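 Also: score merges 667 nm channel intensity with signal to noise over triplicate slides.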 To be noted: small-molecule microarray binding, higher = more signal.
The subject of experiment [7] is Chordin-like protein 2 (CHRDL2). Nature of the experiment: CHRDL2 small-molecule binders, primary screen, biochemical, small-molecule microarray, 635 nm fluorescence (AID 1126).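 Also: printed compound slides probed with Chrdl2 protein at 4 µg/mL for 1 h at 4 C; score merges 667 nm emission intensity with signal to noise over three replicate slides.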 Particulars: small-molecule microarray binding, fluorescence 635 nm; higher = more signal.
For experiment [8], the target named is Concanavalin-A (Canavalia ensiformis) (UniProt P02866). As to the kind of experiment: ConA small-molecule binders, primary screen, artefact control for SMM control protein annotation, biochemical, small-molecule microarray, Alexa647 label, 635 nm (AID 1127).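 Also: z combines 667 nm emission intensity with signal-to-noise across three replicate slides.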 To be noted: ConA-A647 binding fluorescence, higher = more signal.
Chain of Concanavalin-A (Canavalia ensiformis) (P02866 whole entry, looked up): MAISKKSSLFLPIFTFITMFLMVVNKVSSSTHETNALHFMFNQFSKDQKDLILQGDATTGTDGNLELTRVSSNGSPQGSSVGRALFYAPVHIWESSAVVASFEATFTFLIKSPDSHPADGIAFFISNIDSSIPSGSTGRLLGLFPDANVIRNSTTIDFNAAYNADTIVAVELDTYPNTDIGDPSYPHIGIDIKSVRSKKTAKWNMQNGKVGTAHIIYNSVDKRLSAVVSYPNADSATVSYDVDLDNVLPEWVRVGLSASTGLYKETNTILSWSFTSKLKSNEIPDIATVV
Experiment [9] is described as follows: anti-His antibody binders, primary screen, artefact control for SMM control protein annotation, biochemical, small-molecule microarray, 635 nm fluorescence (AID 1128).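 Also: score merges feature fluorescence with signal-to-noise for each printed compound spot.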 To be noted: anti-His Alexa647 antibody binding, higher = more signal.
Experiment [10] deals with Human papillomavirus type 1a E7 protein (residues 1-88). Nature of the experiment: HPV1a E7 small-molecule binders, primary screen, biochemical, small-molecule microarray, residues 1-88, 635 nm (AID 1129). Particulars: small-molecule microarray binding, fluorescence 635 nm; higher = more signal.
Experiment [11] has as its target Focal adhesion kinase 1 (Homo sapiens) (UniProt Q05397). Nature of the experiment: small-molecule microarray binders of FAK, primary screen, biochemical, 635/667 nm fluorescence, BSA, DTT (AID 1130).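 Also: composite of spot emission at 667 nm and signal to noise over triplicate slides.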 Particulars: PTK2 binding, 635 nm fluorescence, higher = more signal.
The subject of experiment [12] is Fibrinogen (Alexa647-labelled). As to the kind of experiment: fibrinogen binders on compound microarrays, profiling panel, artefact control for SMM control-protein annotation, biochemical, small-molecule microarray, 635/667 nm fluorescence (AID 1131).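 Also: z-score merges 667 nm fluorescence with per-spot signal-to-noise over triplicate slides.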 To be noted: fibrinogen-A647 binding fluorescence, higher = more signal.
Experiment [13] has as its target Follistatin (Homo sapiens) (UniProt P19883). As to the kind of experiment: follistatin binders on small-molecule microarrays, primary screen, biochemical, small-molecule microarray, 635/667 nm fluorescence (AID 1132). Particulars: FST binding, 635 nm fluorescence, higher = more signal.
Experiment [14] has as its target Fibroblast growth factor 2 (Homo sapiens) (UniProt P09038). Nature of the experiment: FGF2 binders on small-molecule microarrays, primary screen, biochemical, small-molecule microarray, 635/667 nm fluorescence (AID 1133). Particulars: small-molecule microarray binding, FGF2, fluorescence 635/667; higher = more signal.
Experiment [15] in a line: mitochondrial membrane potential change in A549 cells, profiling panel, cell-based, JC-1 fluorescence, basal, 24 h, 100 nL (AID 1138).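 Also: A549 lung adenocarcinoma cells under basal conditions with no added stimulus; test concentration not given here.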 To be noted: higher = more signal.
Another experiment relates to Lefty1. Nature of the experiment: Lefty1 binders on small-molecule microarrays, primary screen, biochemical, small-molecule microarray, 635/667 nm fluorescence (AID 1139). To be noted: small-molecule microarray binding, fluorescence 635/667; higher = more signal.
Experiment [16] has as its system wheat germ agglutinin (Triticum aestivum), Alexa647-labelled. Nature of the experiment: wheat germ agglutinin binders on compound microarrays, profiling panel, artefact control for SMM control-protein annotation, biochemical, small-molecule microarray, 635/667 nm fluorescence (AID 1140).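 Also: score merges 667 nm feature emission with signal to noise over triplicate slides.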 Particulars: WGA-A647 binding, 635 nm fluorescence, higher = more signal.
Experiment [17] concerns the target Luciferin 4-monooxygenase (Photinus pyralis) (UniProt P08659). Nature of the experiment: firefly luciferase enzyme inhibitors, primary screen, biochemical, luminescence, purified enzyme, 2006 set (AID 1141).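 Also: cell-free assay with purified firefly luciferase at 100 ng per well in PBS; test concentration not given here.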 To be noted: SteadyGlo luminescence, 30 min, higher = more signal, called active from +8 up or from −8 down.

Chain of Luciferin 4-monooxygenase (Photinus pyralis) (P08659 whole entry, looked up): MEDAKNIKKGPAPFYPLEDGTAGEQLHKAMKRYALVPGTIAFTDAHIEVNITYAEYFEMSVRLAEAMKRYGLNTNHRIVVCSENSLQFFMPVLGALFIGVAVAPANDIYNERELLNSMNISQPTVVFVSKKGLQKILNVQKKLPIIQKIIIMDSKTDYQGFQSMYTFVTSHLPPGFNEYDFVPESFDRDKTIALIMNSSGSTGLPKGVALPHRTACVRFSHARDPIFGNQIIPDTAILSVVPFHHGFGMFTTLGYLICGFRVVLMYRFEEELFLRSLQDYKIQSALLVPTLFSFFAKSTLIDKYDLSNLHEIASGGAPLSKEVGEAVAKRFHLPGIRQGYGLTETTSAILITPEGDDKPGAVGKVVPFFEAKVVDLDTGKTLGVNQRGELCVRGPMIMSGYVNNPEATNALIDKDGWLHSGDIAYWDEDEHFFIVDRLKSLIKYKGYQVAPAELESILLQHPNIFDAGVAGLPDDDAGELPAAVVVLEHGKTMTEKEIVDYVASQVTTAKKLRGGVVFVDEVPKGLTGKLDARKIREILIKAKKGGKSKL
Chain of Focal adhesion kinase 1 (Homo sapiens) (Q05397 whole entry, looked up): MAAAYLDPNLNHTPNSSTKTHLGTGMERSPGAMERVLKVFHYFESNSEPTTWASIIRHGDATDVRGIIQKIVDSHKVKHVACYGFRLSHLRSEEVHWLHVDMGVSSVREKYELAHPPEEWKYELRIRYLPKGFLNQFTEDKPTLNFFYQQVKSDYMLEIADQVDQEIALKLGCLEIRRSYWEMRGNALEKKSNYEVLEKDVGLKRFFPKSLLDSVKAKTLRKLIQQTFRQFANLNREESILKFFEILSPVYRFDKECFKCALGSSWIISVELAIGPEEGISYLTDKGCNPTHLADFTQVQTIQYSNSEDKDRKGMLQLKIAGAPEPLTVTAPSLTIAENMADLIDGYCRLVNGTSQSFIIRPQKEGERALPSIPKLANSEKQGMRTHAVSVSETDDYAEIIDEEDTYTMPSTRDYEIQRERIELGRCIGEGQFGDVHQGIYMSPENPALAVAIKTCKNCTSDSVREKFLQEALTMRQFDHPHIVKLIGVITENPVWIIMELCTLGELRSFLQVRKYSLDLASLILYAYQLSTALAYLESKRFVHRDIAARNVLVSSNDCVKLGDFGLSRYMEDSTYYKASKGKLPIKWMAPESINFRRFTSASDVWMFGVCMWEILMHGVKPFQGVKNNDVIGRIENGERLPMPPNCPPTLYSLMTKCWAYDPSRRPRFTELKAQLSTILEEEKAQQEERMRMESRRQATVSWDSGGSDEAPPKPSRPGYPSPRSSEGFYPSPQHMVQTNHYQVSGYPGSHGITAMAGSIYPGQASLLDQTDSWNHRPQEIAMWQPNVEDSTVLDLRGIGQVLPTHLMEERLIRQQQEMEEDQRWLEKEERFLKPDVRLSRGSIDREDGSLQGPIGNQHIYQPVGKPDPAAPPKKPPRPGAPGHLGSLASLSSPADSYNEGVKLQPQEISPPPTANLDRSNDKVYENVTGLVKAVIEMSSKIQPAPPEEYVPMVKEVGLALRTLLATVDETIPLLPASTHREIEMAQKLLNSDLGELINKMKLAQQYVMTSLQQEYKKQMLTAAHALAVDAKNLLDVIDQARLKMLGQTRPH
Chain of Follistatin (Homo sapiens) (P19883 whole entry, looked up): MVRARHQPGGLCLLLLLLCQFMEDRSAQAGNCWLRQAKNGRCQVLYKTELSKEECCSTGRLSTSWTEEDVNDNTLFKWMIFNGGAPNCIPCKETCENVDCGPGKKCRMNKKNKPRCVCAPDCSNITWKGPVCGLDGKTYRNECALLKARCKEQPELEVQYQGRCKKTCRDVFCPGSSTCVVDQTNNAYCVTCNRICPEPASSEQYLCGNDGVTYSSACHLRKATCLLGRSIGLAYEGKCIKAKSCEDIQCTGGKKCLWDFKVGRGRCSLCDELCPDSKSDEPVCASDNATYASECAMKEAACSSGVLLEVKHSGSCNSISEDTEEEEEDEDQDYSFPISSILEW
Chain of Fibroblast growth factor 2 (Homo sapiens) (P09038 whole entry, looked up): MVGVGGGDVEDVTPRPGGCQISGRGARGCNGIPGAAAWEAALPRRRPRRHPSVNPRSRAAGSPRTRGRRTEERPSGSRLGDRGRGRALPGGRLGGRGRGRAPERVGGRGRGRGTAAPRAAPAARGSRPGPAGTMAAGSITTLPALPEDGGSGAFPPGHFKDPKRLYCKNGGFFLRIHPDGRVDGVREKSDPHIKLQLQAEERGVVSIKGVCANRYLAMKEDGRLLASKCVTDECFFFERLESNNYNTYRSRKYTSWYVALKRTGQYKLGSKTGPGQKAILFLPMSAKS
Chain of Albumin (Bos taurus) (P02769 whole entry, looked up): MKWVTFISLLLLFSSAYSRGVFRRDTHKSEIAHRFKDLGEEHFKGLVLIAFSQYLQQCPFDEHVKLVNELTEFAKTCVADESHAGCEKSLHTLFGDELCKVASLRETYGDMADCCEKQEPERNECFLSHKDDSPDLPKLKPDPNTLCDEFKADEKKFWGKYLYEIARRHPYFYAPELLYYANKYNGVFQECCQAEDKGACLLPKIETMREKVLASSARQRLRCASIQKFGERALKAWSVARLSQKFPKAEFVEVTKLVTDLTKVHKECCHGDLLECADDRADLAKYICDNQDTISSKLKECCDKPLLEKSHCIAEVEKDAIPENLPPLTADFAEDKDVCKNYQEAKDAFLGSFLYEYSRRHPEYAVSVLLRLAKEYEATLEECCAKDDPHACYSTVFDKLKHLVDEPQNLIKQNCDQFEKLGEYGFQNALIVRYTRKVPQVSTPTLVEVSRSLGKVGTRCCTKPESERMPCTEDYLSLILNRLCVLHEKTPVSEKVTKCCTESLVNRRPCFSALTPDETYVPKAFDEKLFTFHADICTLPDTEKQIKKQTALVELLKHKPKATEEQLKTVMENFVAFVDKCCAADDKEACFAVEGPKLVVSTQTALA

In the case of `O=C1O[C@@H](c2ccccc2)[C@@H](c2ccccc2)N2[C@@H](c3ccccc3OCCO)[C@]3(C(=O)Nc4ccccc43)[C@@H](C(=O)Nc3nc4ccccc4s3)[C@H]12`, the composite z-score in the experiment with Albumin (Bos taurus) was 0.827; in [2], 1.38; in experiment [3], -0.181; in experiment [4], 0.619; in experiment [5], 2.89; in experiment [6], 0.485. Moreover, the composite z-score in the experiment with Sam68 (KHDRBS1) was 1.25; in experiment [7] it was -0.111; in experiment [8], 1.16; in [9], 0.858; in experiment [10] it was 1.23; in experiment [11] it was 0.467. Also, the composite z-score in experiment [12] was determined as 0.865; in experiment [13], 0.778; in [14] it was 0.188; in the experiment on Lefty1, 1.62; in experiment [16] it was 1.17. The composite Z-score in experiment [1] was 0.703 (inactive). Further, the z-score is -2 in experiment [15] and -0.237 (inactive) in [17].
On to `C=C(COC)/C(=C/C[C@@H](OC(C)=O)c1ccc(OCCO)cc1)c1cnc2ccccc2c1`, for which the composite z-score with Albumin (Bos taurus) is 0.0772; in [2], 0.112; in experiment [3], -0.14; in [4], 0.913; in [5] it was -0.161; in [6], 0.999. In addition, the composite z-score in the experiment on Sam68 (KHDRBS1) is 0.74; in experiment [7] it was 1.41; in experiment [8] it was 1.14; in experiment [9] it was 0.616; in experiment [10], 0.328; in experiment [11], -0.514. The composite z-score in [12] came to 0.869; in [13], 1.41; in [14], 1.55; in the experiment on Lefty1 it was 1.29; in experiment [16], 0.857. Also, the composite Z-score in [1] is -0.225 (inactive). The z-score was 0.379 in experiment [15] and -0.846 (inactive) in experiment [17].
`COC(=O)[C@H](Cc1ccccc1)N1CC2=C[C@@H](C3CC3)n3c(=O)n(C)c(=O)n3[C@H]2[C@@H]1[C@@H](O)Cc1ccccc1`: the composite z-score with Albumin (Bos taurus) was 0.503; in experiment [2], 0.0562; in experiment [3], -0.115; in experiment [4] it was 0.298; in experiment [5], 0.653; in experiment [6], 0.0511. For the same compound, the composite z-score amounted to 1.18 in the experiment with Sam68 (KHDRBS1); 0.162 in [7]; 0.658 in experiment [8]; 0.0823 in [9]; 0.881 in experiment [10]; 0.148 in [11]. Further, the composite z-score in experiment [12] was 0.588; in [13] it was 0.898; in [14], 0.212; in the experiment with Lefty1, 0.972; in experiment [16], 0.0263. For the same compound, in experiment [1], the composite Z-score is 0.133 (inactive). Further, the z-score was 1.58 in experiment [15] and -0.126 (inactive) in experiment [17].
Regarding `CC(C)=CCN[C@H](CO)c1ccccc1`, the composite z-score with Albumin (Bos taurus) was -0.0472; in experiment [2], -0.0122; in experiment [3], -0.14; in experiment [4], -0.115; in [5] it was 0.0524; in experiment [6], -0.021. Moreover, the composite z-score in the experiment on Sam68 (KHDRBS1) was -0.127; in [7], 0.218; in experiment [8] it was 0.0857; in experiment [9], -0.23; in [10], -0.341; in experiment [11], -0.0383. Besides, the composite z-score was 0.118 in [12]; 0.546 in experiment [13]; 0.314 in [14]; 0.564 in the experiment with Lefty1; -0.246 in experiment [16]. The composite Z-score in [1] was -0.139 (inactive). Besides, the values for the z-score in [15] and in [17] were -0.989 and 0.765 (inactive), respectively.
Consider `COC(=O)C(CC#Cc1ccc2c(c1)[C@]1(C(=O)N2)[C@H](C(=O)Nc2nc3ccccc3s2)[C@H]2C(=O)O[C@H](c3ccccc3)[C@H](c3ccccc3)N2[C@@H]1c1ccccc1OCCO)C(=O)OC`, for which the composite z-score is 0.987 with Albumin (Bos taurus); 0.116 in experiment [2]; -0.0859 in experiment [3]; 0.663 in [4]; 1.69 in [5]; 0.636 in experiment [6]. Further, the composite z-score is 1.3 in the experiment on Sam68 (KHDRBS1); -0.154 in experiment [7]; 1.14 in [8]; 1.41 in [9]; 1.24 in [10]; 1.04 in [11]. The composite z-score in [12] came to 0.964; in [13], 0.931; in [14] it was 0.452; with Lefty1, 0.625; in experiment [16] it was 1.29. The composite Z-score in experiment [1] is -0.323 (inactive). In addition, the z-score in [15] is -2.25; in experiment [17], -0.293 (inactive).
